Results taken from the supplement of paper PMC11732987, “Enantioselective OTUD7B fragment discovery through chemoproteomics screening and high-throughput optimisation” (Communications Chemistry, 2025).

Key:
Test in all cases: log2 ratio of Biotin-Ahx-Ub-VS probe labelling (fragment/DMSO); higher = less target engagement (more negative = stronger competition), active = hit call of the paper (q ≤ 0.05, log2 ratio ≤ -1)
Settings in all cases: compound concentration: 200 uM; treatment time: 3 h
USP9X = USP9X (UniProt Q93008)
How it was run: (§1)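 Fragment (200 µM) or vehicle was incubated for 3 h with triplicate HEK293T lysate samples of 495 µg, which were then treated with Biotin-Ahx-Ub-VS at 0.5 µM final for 1 h. Labelled DUBs were enriched on NeutrAvidin, digested with LysC and trypsin, and analysed by diaPASEF LC-MS/MS. Values are average log2 fragment/vehicle ratios from an unpaired t-test on global-median-normalised Spectronaut label-free quantities, using proteins with ≥2 unique peptides.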

UniProt O00487 = target: UniProt O00487
UniProt O00487, sequence (O00487 whole entry): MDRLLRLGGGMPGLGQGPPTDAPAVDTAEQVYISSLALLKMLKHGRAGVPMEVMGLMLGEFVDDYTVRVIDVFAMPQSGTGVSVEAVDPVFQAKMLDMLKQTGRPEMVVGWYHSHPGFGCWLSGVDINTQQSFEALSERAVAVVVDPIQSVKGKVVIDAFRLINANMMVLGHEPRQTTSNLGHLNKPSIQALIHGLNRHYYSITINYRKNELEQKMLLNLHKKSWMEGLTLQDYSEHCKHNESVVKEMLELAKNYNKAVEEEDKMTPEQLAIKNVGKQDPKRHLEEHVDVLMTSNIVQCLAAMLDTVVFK
How it was run: as §1

UniProt O00507 = target: UniProt O00507
UniProt O00507, sequence (O00507 whole entry): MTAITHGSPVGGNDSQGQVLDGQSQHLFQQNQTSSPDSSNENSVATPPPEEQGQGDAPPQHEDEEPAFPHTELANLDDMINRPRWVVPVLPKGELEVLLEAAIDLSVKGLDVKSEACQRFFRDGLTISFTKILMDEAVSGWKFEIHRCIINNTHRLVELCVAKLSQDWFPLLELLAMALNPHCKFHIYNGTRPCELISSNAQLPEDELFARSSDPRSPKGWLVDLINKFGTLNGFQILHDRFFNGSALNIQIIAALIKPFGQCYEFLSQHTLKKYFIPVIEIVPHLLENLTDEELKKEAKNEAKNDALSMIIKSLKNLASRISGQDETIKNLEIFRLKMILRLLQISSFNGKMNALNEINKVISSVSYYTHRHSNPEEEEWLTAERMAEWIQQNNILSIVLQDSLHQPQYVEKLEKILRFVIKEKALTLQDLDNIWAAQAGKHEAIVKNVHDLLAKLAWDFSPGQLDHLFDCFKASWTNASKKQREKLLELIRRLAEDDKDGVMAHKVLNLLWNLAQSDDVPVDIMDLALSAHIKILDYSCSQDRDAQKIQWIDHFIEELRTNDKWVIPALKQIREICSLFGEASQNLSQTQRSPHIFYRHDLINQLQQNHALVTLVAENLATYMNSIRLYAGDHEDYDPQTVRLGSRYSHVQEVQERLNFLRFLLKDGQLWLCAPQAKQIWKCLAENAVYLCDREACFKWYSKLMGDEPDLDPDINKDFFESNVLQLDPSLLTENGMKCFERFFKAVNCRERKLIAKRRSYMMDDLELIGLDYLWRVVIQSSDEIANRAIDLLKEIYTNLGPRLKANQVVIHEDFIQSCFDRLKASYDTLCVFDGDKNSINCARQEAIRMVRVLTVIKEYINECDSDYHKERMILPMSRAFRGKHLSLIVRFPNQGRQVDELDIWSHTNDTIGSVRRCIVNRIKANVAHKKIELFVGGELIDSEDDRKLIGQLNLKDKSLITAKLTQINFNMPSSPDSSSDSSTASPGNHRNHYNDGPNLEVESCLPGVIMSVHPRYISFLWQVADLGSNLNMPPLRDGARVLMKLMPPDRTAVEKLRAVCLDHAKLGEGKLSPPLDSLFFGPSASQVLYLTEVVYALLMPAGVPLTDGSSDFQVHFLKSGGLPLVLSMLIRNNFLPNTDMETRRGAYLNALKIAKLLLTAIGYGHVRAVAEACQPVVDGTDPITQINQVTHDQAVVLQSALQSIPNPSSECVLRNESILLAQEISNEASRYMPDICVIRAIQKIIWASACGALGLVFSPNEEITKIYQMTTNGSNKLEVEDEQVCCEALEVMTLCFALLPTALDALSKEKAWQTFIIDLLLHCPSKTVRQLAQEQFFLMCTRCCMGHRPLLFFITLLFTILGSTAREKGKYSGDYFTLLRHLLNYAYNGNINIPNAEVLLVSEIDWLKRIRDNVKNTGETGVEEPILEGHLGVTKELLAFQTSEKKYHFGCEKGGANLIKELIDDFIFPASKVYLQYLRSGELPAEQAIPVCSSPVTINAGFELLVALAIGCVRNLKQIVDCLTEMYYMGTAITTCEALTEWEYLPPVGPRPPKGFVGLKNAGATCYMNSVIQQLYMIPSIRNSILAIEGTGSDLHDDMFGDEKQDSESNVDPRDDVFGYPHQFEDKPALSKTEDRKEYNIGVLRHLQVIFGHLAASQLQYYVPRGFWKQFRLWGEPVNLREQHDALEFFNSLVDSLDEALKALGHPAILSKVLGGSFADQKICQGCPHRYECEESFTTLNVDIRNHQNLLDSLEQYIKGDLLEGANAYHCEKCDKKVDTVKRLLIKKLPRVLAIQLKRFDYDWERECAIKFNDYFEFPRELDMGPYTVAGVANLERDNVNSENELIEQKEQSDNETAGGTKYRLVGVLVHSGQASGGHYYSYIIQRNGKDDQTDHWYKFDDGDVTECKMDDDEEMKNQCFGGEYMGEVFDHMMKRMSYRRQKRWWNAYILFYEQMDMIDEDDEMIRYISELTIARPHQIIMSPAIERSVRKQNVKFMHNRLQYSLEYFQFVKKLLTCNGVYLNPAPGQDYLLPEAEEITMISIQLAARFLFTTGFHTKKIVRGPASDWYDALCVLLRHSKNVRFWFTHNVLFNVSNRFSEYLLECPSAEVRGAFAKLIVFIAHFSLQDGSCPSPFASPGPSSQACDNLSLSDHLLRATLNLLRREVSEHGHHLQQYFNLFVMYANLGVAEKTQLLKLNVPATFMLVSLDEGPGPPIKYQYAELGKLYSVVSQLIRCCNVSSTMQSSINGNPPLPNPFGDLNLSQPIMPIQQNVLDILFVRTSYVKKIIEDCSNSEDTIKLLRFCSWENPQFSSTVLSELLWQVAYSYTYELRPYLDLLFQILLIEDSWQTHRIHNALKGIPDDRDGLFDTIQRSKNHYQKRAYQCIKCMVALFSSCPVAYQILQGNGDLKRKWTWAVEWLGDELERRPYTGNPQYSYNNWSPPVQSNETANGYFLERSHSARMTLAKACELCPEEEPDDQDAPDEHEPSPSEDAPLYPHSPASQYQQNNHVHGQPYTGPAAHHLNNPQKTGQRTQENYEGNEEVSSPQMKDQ
How it was run: as §1

UniProt P51784 = target: UniProt P51784
UniProt P51784, sequence (P51784 whole entry): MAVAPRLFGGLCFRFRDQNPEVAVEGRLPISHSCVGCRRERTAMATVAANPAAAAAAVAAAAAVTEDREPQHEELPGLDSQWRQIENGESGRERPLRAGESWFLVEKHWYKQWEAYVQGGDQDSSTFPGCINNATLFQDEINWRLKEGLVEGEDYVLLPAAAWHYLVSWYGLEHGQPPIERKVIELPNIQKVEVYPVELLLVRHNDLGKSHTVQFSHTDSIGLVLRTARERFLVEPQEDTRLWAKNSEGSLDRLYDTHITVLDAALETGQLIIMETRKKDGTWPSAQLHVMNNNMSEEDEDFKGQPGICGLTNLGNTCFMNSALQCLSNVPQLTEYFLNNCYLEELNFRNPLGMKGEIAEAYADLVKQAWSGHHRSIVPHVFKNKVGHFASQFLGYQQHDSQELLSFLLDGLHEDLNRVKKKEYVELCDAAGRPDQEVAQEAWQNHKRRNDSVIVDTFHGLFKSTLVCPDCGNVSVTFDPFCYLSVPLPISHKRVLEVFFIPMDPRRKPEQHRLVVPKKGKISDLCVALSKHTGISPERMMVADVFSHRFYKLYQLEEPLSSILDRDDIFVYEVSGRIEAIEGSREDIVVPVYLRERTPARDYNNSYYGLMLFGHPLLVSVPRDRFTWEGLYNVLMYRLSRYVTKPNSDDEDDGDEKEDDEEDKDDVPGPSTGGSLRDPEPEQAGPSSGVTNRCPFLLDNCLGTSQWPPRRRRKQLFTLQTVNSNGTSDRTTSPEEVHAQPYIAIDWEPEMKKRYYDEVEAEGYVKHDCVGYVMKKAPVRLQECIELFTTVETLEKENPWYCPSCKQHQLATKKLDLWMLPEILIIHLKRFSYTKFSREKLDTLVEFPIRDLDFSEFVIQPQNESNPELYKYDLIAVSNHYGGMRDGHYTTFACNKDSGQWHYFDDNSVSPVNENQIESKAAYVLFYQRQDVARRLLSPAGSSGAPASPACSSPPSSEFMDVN
How it was run: as §1

UniProt Q5T2D3 = target: T1, UniProt Q5T2D3
T1 sequence (whole entry): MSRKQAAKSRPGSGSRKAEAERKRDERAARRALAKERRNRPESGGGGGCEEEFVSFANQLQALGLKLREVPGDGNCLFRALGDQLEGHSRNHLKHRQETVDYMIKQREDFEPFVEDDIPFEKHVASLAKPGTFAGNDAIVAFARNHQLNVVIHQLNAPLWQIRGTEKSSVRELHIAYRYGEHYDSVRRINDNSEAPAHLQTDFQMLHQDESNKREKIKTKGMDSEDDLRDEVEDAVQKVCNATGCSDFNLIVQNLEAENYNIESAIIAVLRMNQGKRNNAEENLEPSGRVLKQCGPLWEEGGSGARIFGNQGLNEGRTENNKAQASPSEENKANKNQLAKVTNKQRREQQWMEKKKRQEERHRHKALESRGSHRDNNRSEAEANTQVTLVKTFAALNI
How it was run: as §1

UniProt Q8TE49 = target: T2, UniProt Q8TE49
T2 sequence (whole entry): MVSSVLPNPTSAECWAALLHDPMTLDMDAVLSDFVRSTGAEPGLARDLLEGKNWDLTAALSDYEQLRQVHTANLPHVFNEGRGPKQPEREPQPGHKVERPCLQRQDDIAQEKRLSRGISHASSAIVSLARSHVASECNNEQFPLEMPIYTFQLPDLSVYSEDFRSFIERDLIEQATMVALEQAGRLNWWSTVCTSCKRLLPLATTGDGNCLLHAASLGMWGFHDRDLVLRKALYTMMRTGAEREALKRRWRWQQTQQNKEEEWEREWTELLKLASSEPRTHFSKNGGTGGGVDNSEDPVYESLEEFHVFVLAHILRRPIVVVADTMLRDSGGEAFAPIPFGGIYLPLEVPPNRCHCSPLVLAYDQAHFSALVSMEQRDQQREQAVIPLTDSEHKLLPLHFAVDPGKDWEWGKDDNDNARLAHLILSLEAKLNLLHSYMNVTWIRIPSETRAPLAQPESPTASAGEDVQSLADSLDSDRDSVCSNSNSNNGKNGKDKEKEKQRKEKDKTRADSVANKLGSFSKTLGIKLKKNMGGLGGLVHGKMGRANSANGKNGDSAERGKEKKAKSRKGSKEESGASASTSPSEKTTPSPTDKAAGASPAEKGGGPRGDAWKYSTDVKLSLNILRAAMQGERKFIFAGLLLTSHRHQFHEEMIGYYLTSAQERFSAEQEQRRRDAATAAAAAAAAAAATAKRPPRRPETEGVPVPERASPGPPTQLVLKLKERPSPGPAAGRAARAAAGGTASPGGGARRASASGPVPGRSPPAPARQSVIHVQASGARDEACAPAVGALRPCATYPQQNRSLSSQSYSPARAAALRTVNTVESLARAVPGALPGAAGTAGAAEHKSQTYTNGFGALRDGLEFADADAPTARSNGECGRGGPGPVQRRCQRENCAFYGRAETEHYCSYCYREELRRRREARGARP
How it was run: as §1

UniProt Q9P2H5 = target: T3, UniProt Q9P2H5
T3 sequence (whole entry): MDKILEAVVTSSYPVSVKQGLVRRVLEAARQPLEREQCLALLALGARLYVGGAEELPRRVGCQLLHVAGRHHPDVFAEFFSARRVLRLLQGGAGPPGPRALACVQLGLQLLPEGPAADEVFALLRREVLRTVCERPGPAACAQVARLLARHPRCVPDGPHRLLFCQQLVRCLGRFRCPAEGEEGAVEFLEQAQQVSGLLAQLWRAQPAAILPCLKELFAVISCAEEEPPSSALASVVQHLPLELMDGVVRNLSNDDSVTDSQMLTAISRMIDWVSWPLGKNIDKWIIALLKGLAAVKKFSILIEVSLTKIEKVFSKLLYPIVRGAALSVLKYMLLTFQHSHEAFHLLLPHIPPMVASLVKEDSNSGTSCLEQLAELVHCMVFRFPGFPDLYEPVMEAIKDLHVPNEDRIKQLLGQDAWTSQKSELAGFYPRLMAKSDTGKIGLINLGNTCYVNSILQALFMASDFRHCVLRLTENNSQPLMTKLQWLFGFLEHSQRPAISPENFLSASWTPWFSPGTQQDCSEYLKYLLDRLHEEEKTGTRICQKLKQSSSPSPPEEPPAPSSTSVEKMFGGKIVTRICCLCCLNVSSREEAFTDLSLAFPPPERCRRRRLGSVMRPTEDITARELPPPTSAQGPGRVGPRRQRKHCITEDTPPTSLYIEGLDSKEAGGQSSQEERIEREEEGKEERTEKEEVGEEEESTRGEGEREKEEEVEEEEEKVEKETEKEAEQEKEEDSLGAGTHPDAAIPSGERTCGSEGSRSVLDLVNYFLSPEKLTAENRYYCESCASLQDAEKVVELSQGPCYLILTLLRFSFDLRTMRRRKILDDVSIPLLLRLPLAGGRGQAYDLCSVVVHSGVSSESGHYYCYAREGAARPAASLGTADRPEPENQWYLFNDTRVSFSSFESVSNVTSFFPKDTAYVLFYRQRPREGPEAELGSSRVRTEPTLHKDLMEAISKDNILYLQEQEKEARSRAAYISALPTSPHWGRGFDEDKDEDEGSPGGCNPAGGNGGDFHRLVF
How it was run: as §1

UniProt Q9UGI0 = target: T4, UniProt Q9UGI0
T4 sequence (whole entry): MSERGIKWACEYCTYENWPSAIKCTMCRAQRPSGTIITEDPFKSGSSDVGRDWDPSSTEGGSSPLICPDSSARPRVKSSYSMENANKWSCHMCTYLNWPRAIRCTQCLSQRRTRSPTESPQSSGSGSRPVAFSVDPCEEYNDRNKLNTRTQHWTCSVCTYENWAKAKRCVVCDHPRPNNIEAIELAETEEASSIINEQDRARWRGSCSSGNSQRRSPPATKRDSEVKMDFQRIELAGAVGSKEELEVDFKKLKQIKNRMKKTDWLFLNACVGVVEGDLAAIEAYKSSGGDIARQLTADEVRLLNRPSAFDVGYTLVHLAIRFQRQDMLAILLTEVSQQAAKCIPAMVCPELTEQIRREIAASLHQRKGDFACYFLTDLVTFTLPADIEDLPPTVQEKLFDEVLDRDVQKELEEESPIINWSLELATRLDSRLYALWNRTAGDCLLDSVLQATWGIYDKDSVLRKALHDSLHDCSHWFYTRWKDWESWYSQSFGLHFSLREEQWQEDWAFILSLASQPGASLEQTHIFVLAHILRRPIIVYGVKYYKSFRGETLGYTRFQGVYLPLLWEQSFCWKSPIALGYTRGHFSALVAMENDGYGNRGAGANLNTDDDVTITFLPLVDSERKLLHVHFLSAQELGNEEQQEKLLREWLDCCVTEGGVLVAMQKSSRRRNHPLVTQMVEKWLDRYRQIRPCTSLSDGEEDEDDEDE
How it was run: as §1

YOD1 = target: T5, YOD1 (UniProt Q5VVQ6)
T5 sequence (whole entry): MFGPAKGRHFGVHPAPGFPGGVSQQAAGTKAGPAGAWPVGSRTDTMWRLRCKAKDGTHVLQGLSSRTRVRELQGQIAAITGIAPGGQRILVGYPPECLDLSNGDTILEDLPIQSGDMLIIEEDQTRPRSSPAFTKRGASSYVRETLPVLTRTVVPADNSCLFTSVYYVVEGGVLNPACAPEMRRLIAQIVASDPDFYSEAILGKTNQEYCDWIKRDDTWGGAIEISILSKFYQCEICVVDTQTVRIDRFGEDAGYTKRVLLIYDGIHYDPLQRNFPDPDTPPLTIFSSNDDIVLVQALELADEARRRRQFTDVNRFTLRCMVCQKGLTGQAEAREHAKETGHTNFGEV
How it was run: as §1

Measured: log2 ratio of Biotin-Ahx-Ub-VS probe labelling

Cc1n[nH]c(=O)c2c(NC(=O)CCl)oc(C)c12
inactive: USP9X -0.056 | UniProt O00487 -0.0655 | UniProt O00507 0.347 | UniProt P51784 0.0686 | UniProt Q5T2D3 -0.674 | UniProt Q8TE49 -0.575 | UniProt Q9P2H5 -0.144 | UniProt Q9UGI0 0.264 | YOD1 0.238
